The values below come from PubChem BioAssay.

Assay [1] can be described thus: E. coli DRC41 culture turbidity changes, primary screen, E. coli filamentation inducer project, strain DRC41, OD650, 48 h (AID 1152).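 Also: E. coli MC1000 strain DRC41 lacking acrAB efflux pump and sulA.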 As to conditions: E. coli DRC41 (acrAB sulA), higher = more signal, called active from +8 up or from −8 down.
The nature of assay [2]: small-molecule binders of probe aLefty1, primary screen, biochemical, small-molecule microarray, 635/667 nm fluorescence (AID 1153).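 Also: score merges spot fluorescence with signal-to-noise ratio from the scanned slide images.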 Conditions: higher = more signal.
Assay [3] in a line: PSAC antagonists in infected red cells, primary screen, cell-based, P. falciparum Indochina, OD700, 1 h (AID 1154). Conditions: P. falciparum Indochina infected RBC osmotic lysis, higher = more signal, called active from +8 up or from −8 down.
A short description of assay [4]: PSAC antagonists in infected red cells, primary screen, cell-based, P. falciparum Indochina, OD700, 2 h (AID 1155).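 Also: lysis reports solute entry through the parasite surface anion channel PSAC; channel blockers reduce lysis of infected cells.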 Conditions: P. falciparum Indochina infected erythrocytes, osmotic lysis OD700; higher = more signal, called active from +8 up or from −8 down.
Assay [5] in a line: osmotic lysis modulators in infected erythrocytes, primary screen, PSAC antagonist project, cell-based, P. falciparum Indochina, OD700, 3 h (AID 1156). As to conditions: higher = more signal, called active from +8 up or from −8 down.
Assay [6] is described as follows: PSAC antagonists in infected red cells, primary screen, cell-based, P. falciparum Indochina, OD700, 18 h (AID 1157). Conditions: P. falciparum Indochina infected erythrocytes, osmotic lysis OD700, 18 h; higher = more signal, called active from +8 up or from −8 down.
A short description of assay [7]: modulators of S6 phosphorylation in cells, primary screen, cell-based, A549, cytoblot, luminescence, serum-stimulated (AID 1158).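 Also: serum-stimulated A549 lung adenocarcinoma cells; signal is phosphorylated S6 detected by cytoblot immunostaining with HRP secondary.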 As to conditions: A549 phospho-S6 cytoblot, 5 h, higher = more signal.
Assay [8] has as its target NADPH oxidase 2 (Homo sapiens) (UniProt P04839). Briefly: NOX2-dependent H2O2 signal modulators, primary screen, NOX inhibitor project, cell-based, HEK293-NOX2, PMA-stimulated, Amplex Red fluorescence (AID 1159). Also: test concentration not given here. As to conditions: 45 min, higher = more signal, called active from +8 up or from −8 down.
The target in assay [9] is NADPH oxidase 4 (Homo sapiens) (UniProt Q9NPH5). Briefly: NOX4-dependent H2O2 signal modulators, primary screen, NOX inhibitor project, cell-based, HEK293-NOX4, tetracycline-induced, Amplex Red fluorescence (AID 1160). As to conditions: 45 min, higher = more signal, called active from +8 up or from −8 down.
Assay [10] concerns the target NADPH oxidase 5 (Homo sapiens) (UniProt Q96PH1). Briefly: NOX5-dependent H2O2 signal modulators, primary screen, NOX inhibitor project, cell-based, HEK293-NOX5, Amplex Red fluorescence (AID 1161). As to conditions: HEK293-NOX5, ionomycin, 45 min, higher = more signal.
The nature of assay [11]: A549 cell viability effects, profiling panel, calcein-AM fluorescence, 48 h, basal (AID 1162). Also: test concentration not given here. Conditions: higher = more signal.
The nature of assay [12]: adipocyte viability effects, profiling panel, cell-based, 3T3-L1 adipocytes, calcein-AM fluorescence, 48 h, basal (AID 1163). Also: test concentration not given here. As to conditions: 3T3-L1 adipocytes viability, higher = more signal.
Assay [13] in a line: HepG2 cell viability effects, profiling panel, calcein-AM fluorescence, 48 h, basal (AID 1164). Also: test concentration not given here. Conditions: higher = more signal.
The nature of assay [14]: MM1S cell viability effects, profiling panel, calcein-AM fluorescence, 48 h, basal (AID 1165).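 Also: viability of MM1S multiple myeloma cells under basal unstimulated conditions; test concentration not given here.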 Conditions: higher = more signal.
A short description of assay [15]: basal RPMI8226 viability, no added stimulus, profiling panel, cell-based, calcein-AM fluorescence, 48 h, PK04 Diversity Set (AID 1166).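 Also: cells grown under basal conditions without added stimulus; test concentration not given here.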 Conditions: RPMI8226 myeloma viability, higher = more signal.
The nature of assay [16]: basal HepG2 mitochondrial membrane potential changes, profiling panel, cell-based, JC-1 fluorescence, 24 h, 100 nL compound (AID 1167). Also: test concentration not given here. As to conditions: higher = more signal.
Assay [17] is described as follows: basal 3T3-L1 adipocyte mitochondrial potential changes, profiling panel, cell-based, JC-1 fluorescence, 3T3-L1 adipocytes, 24 h, 100 nL compound (AID 1168). Also: test concentration not given here. Conditions: JC-1 mitochondrial fluorescence, higher = more signal, called active from +8 up or from −8 down.
Assay [18] is described as follows: basal RPMI8226 mitochondrial membrane potential changes, profiling panel, cell-based, JC-1 fluorescence, 24 h, 100 nL compound (AID 1169). Also: test concentration not given here. Conditions: RPMI8226 myeloma, JC-1 mitochondrial potential fluorescence, higher = more signal.
The nature of assay [19]: basal MM1S mitochondrial membrane potential changes, profiling panel, cell-based, JC-1 fluorescence, 24 h, 100 nL compound (AID 1170). Also: test concentration not given here. As to conditions: higher = more signal.
The nature of assay [20]: A549 lung cancer cell viability effects, profiling panel, resazurin fluorescence, 24 h, PK04 Diversity Set (AID 1171). Also: test concentration not given here. As to conditions: higher = more signal, called active from +8 up or from −8 down. (In general: Alamar Blue is a resazurin reagent that responds to reducing activity.)

Calls of active or inactive are those of the source.

NADPH oxidase 5 (Homo sapiens), sequence (Q96PH1 whole entry, looked up): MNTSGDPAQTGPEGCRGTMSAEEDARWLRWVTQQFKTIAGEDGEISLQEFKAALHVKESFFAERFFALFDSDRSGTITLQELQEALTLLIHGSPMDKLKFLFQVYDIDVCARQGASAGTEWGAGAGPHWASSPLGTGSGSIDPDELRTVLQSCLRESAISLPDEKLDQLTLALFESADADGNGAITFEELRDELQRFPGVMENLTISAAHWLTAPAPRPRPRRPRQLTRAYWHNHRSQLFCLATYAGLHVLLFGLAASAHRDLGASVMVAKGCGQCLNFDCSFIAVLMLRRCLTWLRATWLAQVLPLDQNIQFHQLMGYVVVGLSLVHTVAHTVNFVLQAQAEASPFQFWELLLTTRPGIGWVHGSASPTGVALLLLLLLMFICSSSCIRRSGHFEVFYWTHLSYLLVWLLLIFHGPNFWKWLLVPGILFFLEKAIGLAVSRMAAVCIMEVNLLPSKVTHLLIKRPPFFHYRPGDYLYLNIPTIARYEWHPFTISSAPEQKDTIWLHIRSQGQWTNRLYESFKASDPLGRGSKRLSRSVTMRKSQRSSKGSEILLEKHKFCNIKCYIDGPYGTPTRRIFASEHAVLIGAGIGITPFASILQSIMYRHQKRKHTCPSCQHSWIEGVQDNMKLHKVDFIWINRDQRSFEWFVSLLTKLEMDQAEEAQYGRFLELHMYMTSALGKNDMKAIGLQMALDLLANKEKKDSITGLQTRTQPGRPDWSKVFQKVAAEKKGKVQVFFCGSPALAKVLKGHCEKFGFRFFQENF
NADPH oxidase 2 (Homo sapiens), sequence (P04839 whole entry, looked up): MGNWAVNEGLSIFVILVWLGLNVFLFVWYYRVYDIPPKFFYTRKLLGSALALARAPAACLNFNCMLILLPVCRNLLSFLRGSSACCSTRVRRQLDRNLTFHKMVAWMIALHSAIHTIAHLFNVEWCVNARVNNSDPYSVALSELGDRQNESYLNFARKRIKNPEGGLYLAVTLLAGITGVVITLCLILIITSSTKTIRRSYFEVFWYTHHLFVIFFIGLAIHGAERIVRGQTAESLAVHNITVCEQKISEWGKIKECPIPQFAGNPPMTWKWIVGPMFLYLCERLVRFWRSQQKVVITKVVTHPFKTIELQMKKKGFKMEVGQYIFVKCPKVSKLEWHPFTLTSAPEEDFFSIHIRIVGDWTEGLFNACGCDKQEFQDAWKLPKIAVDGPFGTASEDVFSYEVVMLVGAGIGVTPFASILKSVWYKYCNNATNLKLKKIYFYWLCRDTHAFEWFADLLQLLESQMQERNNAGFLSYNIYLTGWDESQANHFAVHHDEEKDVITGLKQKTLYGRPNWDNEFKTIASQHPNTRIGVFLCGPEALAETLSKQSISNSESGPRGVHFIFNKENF
NADPH oxidase 4 (Homo sapiens), sequence (Q9NPH5 whole entry, looked up): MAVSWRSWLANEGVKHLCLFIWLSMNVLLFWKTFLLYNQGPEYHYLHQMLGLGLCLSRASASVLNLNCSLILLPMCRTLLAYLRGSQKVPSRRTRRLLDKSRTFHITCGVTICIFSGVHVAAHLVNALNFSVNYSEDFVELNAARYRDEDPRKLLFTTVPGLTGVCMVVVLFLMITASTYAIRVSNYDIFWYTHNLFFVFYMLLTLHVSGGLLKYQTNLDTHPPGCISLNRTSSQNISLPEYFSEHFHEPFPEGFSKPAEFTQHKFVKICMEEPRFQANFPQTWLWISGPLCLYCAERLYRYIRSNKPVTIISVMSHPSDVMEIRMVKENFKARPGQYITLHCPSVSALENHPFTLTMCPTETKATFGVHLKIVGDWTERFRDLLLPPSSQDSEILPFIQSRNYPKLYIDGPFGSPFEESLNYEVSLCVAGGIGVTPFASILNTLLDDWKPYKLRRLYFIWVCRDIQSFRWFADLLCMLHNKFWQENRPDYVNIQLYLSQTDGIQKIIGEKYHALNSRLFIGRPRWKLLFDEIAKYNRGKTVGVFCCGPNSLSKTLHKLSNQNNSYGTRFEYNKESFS

Consider `NC(=O)N1C(=O)C2C(C1=O)C1C=C(CCCO)C2C(c2ccc(CN3CCCC3)cc2)N1Cc1sc2ccccc2c1Cl` (stereo not given), for which the z-score was -0.711 (inactive) in [1]; 3.48 (inactive) in assay [3]; 0.894 (inactive) in assay [4]; 0.363 (inactive) in assay [5]; 0.504 (inactive) in assay [6]; 0.457 in [7]. In addition, the z-score in assay [8] was -0.101 (inactive); in [9] it was 0.353 (inactive); in assay [10] it was 0.198; in assay [11] it was -0.142; in assay [12], -0.501; in [13] it was -0.389. The z-score was -2.67 in [14]; 0.0222 in [15]; 0.916 in assay [16]; -0.753 (inactive) in assay [17]; 0.0845 in [18]; 0.423 in assay [19]. In assay [20], the z-score is -0.301 (inactive). The composite z-score in assay [2] was -0.251.

As for `C=CCOC(=O)[C@@H]1[C@H]2C(=O)O[C@H](c3ccccc3)[C@H](c3ccccc3)N2[C@H](c2ccc(OCCOC(=O)[C@H]3C[C@H]4C(=O)NCC(=O)N4[C@H]3c3cccc(OCCO)c3)cc2)[C@@]12C(=O)Nc1ccc(I)cc12`, the z-score in assay [1] was -0.27 (inactive); in assay [3] it was 1.5 (inactive); in [4], 1.56 (inactive); in assay [5], 1.06 (inactive); in [6], 1.26 (inactive); in assay [7], 0.117. In addition, the z-score was 1.54 (inactive) in [8]; 0.436 (inactive) in assay [9]; 1.55 in [10]; -0.175 in assay [11]; -0.407 in assay [12]; 0.946 in [13]. In addition, the z-score in [14] was 0.464; in assay [15], -0.785; in assay [16], -1.05; in [17], 1.44 (inactive); in assay [18], -0.632; in assay [19] it was -1.27. Also, in [20], the z-score is 0.169 (inactive). The composite z-score in [2] amounted to 0.248.

For `C=C(CCCC)/C(=C/C[C@H](OC(=O)c1ccncc1)c1ccc(OCCO)cc1)c1cnc2ccccc2c1`, the z-score in assay [1] is 0.339 (inactive); in [3], 26.5 (active); in assay [4], 11.9 (active); in assay [5], 1.98 (inactive); in assay [6] it was 1.31 (inactive); in assay [7] it was -0.594. In addition, the z-score is -0.0888 (inactive) in [8]; 0.589 (inactive) in assay [9]; -0.964 in assay [10]; 1.09 in [11]; 0.464 in [12]; 0.014 in assay [13]. Besides, the z-score is -2.55 in [14]; -0.499 in [15]; 1.98 in [16]; -0.689 (inactive) in assay [17]; -0.756 in [18]; -0.262 in assay [19]. For the same compound, in [20], the z-score was 1.2 (inactive). In assay [2], this compound had a composite z-score of 0.127.

On to `C[C@]1(C(=O)O)c2ccccc2C(=O)N(Cc2cc(F)cc(C(F)(F)F)c2)[C@H]1c1ccc(CO)cc1`, for which the z-score in assay [1] is -0.169 (inactive); in [3] it was 2.63 (inactive); in [4], -0.0481 (inactive); in assay [5], -0.992 (inactive); in [6], -0.927 (inactive); in [7], 1.27. Moreover, the z-score in assay [8] was 0.477 (inactive); in [9] it was -1.43 (inactive); in [10] it was -2.26; in [11] it was 0.653; in [12], 0.658; in [13], -0.577. In addition, the z-score is 0.471 in assay [14]; 0.792 in assay [15]; -0.23 in assay [16]; 0.235 (inactive) in assay [17]; 0.383 in [18]; -0.703 in assay [19]. The z-score in assay [20] is 1.27 (inactive). In [2], this compound showed a composite z-score of -0.261.
